In PubChem BioAssay AID1117283 (Broad Institute, 2014):
Potency and affinity values are given separately. The source made the active and inactive calls.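 How the source made its calls: active means fluorescent signal decreased by at least 40%; inconclusive means no clear call, values can overlap the other calls; inactive means the rest, including activity opposite to the expected direction.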

Experiment: inhibition of fibronectin matrix deposition – AH1F cells, Alexa488-fibronectin fluorescence, cherry-pick, set 2, dose response (AID 1117283);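 further: AH1F fibroblasts given Alexa488-labelled fibronectin at 24 nM final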

## C[C@H]1CN([C@@H](C)CO)C(=O)c2cc(NC(=O)CCCN(C)C)ccc2O[C@@H]1CN(C)Cc1ccc(-c2ccccc2)cc1
  outcome: inactive

## COCC(=O)Nc1ccc2c(c1)C(=O)N(C)[C@@H]1CC[C@H](CC(=O)NCc3ccccc3Cl)O[C@@H]1CO2
  outcome: inactive

## O=C(C[C@@H]1C[C@@H]2c3cc(NC(=O)c4ccc5c(c4)OCO5)ccc3O[C@@H]2[C@@H](CO)O1)NCc1ccc(Oc2ccccc2)cc1
  outcome: inactive

## CO[C@@H]1CN(C)C(=O)c2cc(NC(=O)Nc3cc(Cl)cc(Cl)c3)ccc2OC[C@H](C)NC[C@H]1C
  outcome: inactive

## c1ccc2[nH]c(SCc3cn4cccnc4n3)nc2c1
  outcome: inactive

## C[C@@H]1CN([C@H](C)CO)C(=O)c2cc(NC(=O)C3CCCCC3)ccc2O[C@H]1CN(C)Cc1ccc(-c2ccccc2)cc1
  outcome: inactive

## Cc1ccn2cc(-c3ccc(NC(=O)c4ccco4)cc3)nc2c1
  outcome: inactive

## C[C@H]1CN([C@@H](C)CO)C(=O)c2cc(-c3ccccc3)cnc2O[C@H]1CN(C)C(=O)c1cccc(F)c1
  outcome: inactive

## C[C@@H]1CN([C@@H](C)CO)C(=O)c2cccc(NC(=O)Nc3ccc(C(F)(F)F)cc3)c2O[C@@H]1CN(C)C(=O)Nc1cccc2ccccc12
  outcome: inactive

## COc1ncccc1C(=O)NC1CCCc2c1cnn2-c1ccc(C)c(C)c1 (configuration not stated)
  outcome: inactive

## C[C@@H]1CN([C@@H](C)CO)C(=O)c2cc(-c3ccccc3)cnc2O[C@H]1CN(C)C(=O)c1cccc(F)c1
  outcome: inactive

## COCC(=O)Nc1ccc2c(c1)C(=O)N(C)[C@H]1CC[C@@H](CC(=O)NCc3ccccc3Cl)O[C@@H]1CO2
  outcome: inactive
